Results on 32 molecules are retold here after PubChem BioAssay (Tox21).

Values joined by “and” are separate entries in the source; they are usually repeats but may differ in a detail not shown here. Identical values can stand only once. Records with an inconclusive call do not appear. A call without a number means that no potency is given here. Some compounds were tested as several samples or in several runs, with calls that do not always agree. Active and inactive are the calls of the source. Unless noted, calls follow the shape of the dose curve; as a rule, active = well fitted cell-killing curve with a large enough effect in the repeat runs; inconclusive = weak or mixed curves; inactive = no such curve, though single readings can be large or run the other way.

Peroxisome proliferator-activated receptor delta (Homo sapiens), sequence (Q03181 whole entry, looked up): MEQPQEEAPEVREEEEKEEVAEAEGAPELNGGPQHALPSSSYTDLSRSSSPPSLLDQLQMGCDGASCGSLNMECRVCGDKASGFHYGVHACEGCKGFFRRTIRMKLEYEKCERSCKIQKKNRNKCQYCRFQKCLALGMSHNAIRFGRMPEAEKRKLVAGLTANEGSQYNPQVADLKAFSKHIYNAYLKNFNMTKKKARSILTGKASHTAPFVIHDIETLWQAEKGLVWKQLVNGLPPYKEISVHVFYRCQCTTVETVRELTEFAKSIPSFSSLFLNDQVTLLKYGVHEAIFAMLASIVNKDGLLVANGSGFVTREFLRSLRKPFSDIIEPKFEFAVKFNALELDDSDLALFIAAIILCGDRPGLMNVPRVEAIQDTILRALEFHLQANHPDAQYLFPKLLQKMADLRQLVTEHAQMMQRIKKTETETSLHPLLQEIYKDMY

Test system in one test: not listed separately
Briefly: qHTS assay to identify small molecule antagonists of the peroxisome proliferator-activated receptor delta (PPARd) signaling pathway - cell viability counter screen (AID 743213). Also: nearly all actives have a fitted effect of over 50% in size. The conditions noted are these: PPARd-bla HEK293H viability, CellTiter-Glo luminescence, 17 h; series mostly up to 62 µM. The method, boiled down: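 Viability counter-screen, qHTS format: PPARd-bla HEK293H, L165041 300 nM final, 17 h compound exposure at 37 C, CellTiter-Glo luminescence after 30 min RT.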
For `Oc1cccc2cc3cccc(O)c3c(O)c12`, the Potency entry is “inactive”.
Same read-out and setting: the result for `CNC(=O)c1ccccc1` reads “inactive”; that for `Nc1c2ccccc2nc2ccccc12`, “inactive”; that for `OCCCCCCCCCCCCBr`, “inactive”.
Same read-out and setting: for `COC(=O)c1cc(Cl)ccc1OC` the value was “inactive”; for `CCCC1O[C@@H]2C[C@H]3[C@@H]4CCC5=CC(=O)C=C[C@]5(C)[C@H]4[C@@H](O)C[C@]3(C)[C@]2(C(=O)CO)O1` (some centres not stated), “inactive”.
For the molecule `CC(C)(C)C1CCC(CC2=C(O)c3ccccc3C(=O)C2=O)CC1` (configuration not stated), the Potency result was “inactive”.
For `CCCCCCCCCCC=O`, the Potency entry is “inactive”.
For `CC[C@H](c1ccc(O)cc1)[C@@H](CC)c1ccc(O)cc1`, the Potency result was “inactive”.
Take `Clc1ccc2nsnc2c1NC1=NCCN1`: the Potency result is “inactive”.
In the case of `O=c1cc(-c2ccc(O)cc2)oc2cc(O)cc(O)c12`, the Potency result was “inactive”.
Consider `CSc1cnc(C)cn1`, for which the Potency entry is “inactive”.
In the case of `CC(C)(C)C(=O)OCOC(=O)[C@@H]1N2C(=O)[C@@H](NC(=O)[C@H](N)c3ccccc3)[C@H]2SC1(C)C`, the Potency entry was “inactive”.
Turning to `ON=C1CCCC1`, the Potency result was “inactive”.

For a further test, the target named is Peroxisome proliferator-activated receptor delta (Homo sapiens) (UniProt Q03181). Briefly: qHTS assay to identify small molecule antagonists of the peroxisome proliferator-activated receptor delta (PPARd) signaling pathway (AID 743215; active = well fitted inhibition curve with a large enough effect in the signal ratio in the repeat runs, not every such curve was filed as active; the % refers to the signal ratio;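 also: cells stimulated with agonist L165041 at 300 nM final during compound exposure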; also: potency is read from the fitted curve at half-maximal effect). The conditions noted are these: HEK293H PPARd-UAS-bla, beta-lactamase FRET ratio, antagonist, 17 h; series mostly up to 62 µM. The method, boiled down:
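PPARd-bla HEK293H cells (UAS-bla reporter) preincubated 5 h, then given compound plus 300 nM final L165041 agonist for 17 h at 37 C. Beta-lactamase activity read by LiveBLAzer B/G FRET substrate fluorescence after 2 h at room temperature.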
For orientation: In qHTS, concentration-response curves come from the screen itself.
`Cc1c(C)c2c(c(C)c1OC(=O)CCC(=O)O)CC[C@@](C)(CCC[C@H](C)CCC[C@H](C)CCCC(C)C)O2`: the Potency result is “inactive”.
Take `Nc1ccc2cc(S(=O)(=O)O)cc(O)c2c1N=Nc1ccccc1C(F)(F)F`: the Potency result was “inactive”.
For the molecule `O=C(O)c1ccc(Cl)c(Cl)c1`, the Potency entry is “inactive”.
Same read-out and setting: for `CC(=O)OCC(C)OC(C)=O` (configuration not stated) the value was “inactive”; for `C=C(C)C(=O)OCC(O)COc1ccc(C(C)(C)c2ccc(OCC(O)COC(=O)C(=C)C)cc2)cc1` (configuration not stated), 27.5 µM (active).
`Cc1cccc(S(=O)(=O)O)c1C`: the Potency result was “inactive”.
Same read-out and setting: for `COCCCC/C(=N\OCCN)c1ccc(C(F)(F)F)cc1` the value was “inactive”.
As to `COc1cc(/C=C/C(=O)O[C@H]2CC[C@]34C[C@]35CC[C@]3(C)[C@@H]([C@H](C)CCC=C(C)C)CC[C@@]3(C)[C@@H]5CC[C@H]4C2(C)C)ccc1O`, the Potency result is “inactive”.
Same read-out and setting: for `N#CC1(c2ccc(F)cc2)CCC(=O)CC1` the value was “inactive”; for `CCCCN(CCCC)C(=O)N(CCCC)CCCC`, “inactive”; for `O=C1c2ccccc2Cc2ccccc21`, “inactive”.
Consider `CCCC(C)c1ccccc1O` (configuration not stated), for which the Potency entry is “inactive”.
Regarding `O=C(NO)C1(NS(=O)(=O)c2ccc(Oc3ccc(F)cc3)cc2)CCOCC1`, the Potency entry was “inactive”.
Still for that read-out and setting: for `CN(C)CCCOC1(Cc2ccccc2)CCCCCC1` the value was “inactive”; for `Cc1ccc(O)c(C(C)(C)C)c1`, “inactive”; for `NNC(=O)c1cccc(C(=O)NN)c1`, “inactive”.
Consider `CCCCCCCCCCCCCCCC(=O)OC[C@H](O)[C@H]1OC(=O)C(O)=C1O`, for which the Potency entry was “inactive”.
For the molecule `Nc1ccccc1O`, the Potency result is “inactive”.
Regarding `CNC(=O)c1ccccc1`, the Potency entry was “inactive”.
`COC(=O)c1cc(Cl)ccc1OC`: the Potency result was “inactive”.
Regarding `CCCC1O[C@@H]2C[C@H]3[C@@H]4CCC5=CC(=O)C=C[C@]5(C)[C@H]4[C@@H](O)C[C@]3(C)[C@]2(C(=O)CO)O1` (some centres not stated), the Potency result was “inactive”.
For `CCCCCCCCCCC=O`, the Potency entry was “inactive”.
Still for that read-out and setting: the result for `CC[C@H](c1ccc(O)cc1)[C@@H](CC)c1ccc(O)cc1` reads “inactive”.
As to `Clc1ccc2nsnc2c1NC1=NCCN1`, the Potency entry was “inactive”.
Take `O=c1cc(-c2ccc(O)cc2)oc2cc(O)cc(O)c12`: the Potency entry was “inactive and 17.4 µM (active)”.
Take `CSc1cnc(C)cn1`: the Potency result was “inactive”.
Take `CC(C)(C)C(=O)OCOC(=O)[C@@H]1N2C(=O)[C@@H](NC(=O)[C@H](N)c3ccccc3)[C@H]2SC1(C)C`: the Potency result was “inactive”.
Turning to `ON=C1CCCC1`, the Potency result was “inactive”.
